This is a sample that favours compounds with a hit; in the whole collection about 4.4% have one here.
D1 ag: Allosteric Agonists of the Human D1 Dopamine Receptor: qHTS; activation, % at 2 µM; D(1A) dopamine receptor (Homo sapiens), P21728; AID 504660, 2011; HEK293 T-REx D1 cells, calcium flux, agonist mode; hit rate 1% among 360,000
Target sequence (P21728 whole entry, looked up): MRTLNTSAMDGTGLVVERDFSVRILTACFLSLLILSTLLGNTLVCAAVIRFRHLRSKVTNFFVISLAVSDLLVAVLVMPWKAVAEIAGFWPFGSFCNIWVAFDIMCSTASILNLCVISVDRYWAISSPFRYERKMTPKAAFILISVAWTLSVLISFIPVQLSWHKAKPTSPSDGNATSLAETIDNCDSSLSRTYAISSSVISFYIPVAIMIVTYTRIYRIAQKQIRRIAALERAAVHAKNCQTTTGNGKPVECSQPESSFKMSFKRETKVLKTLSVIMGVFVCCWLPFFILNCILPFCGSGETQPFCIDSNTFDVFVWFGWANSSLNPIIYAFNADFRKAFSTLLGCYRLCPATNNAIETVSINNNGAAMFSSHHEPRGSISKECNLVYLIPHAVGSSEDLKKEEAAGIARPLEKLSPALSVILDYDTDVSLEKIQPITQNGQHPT
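Agonism was scored from calcium flux recorded over 180 s (1 read/s) after pintool compound addition, following a 10-cycle baseline. Cells were inducible force-coupled HEK293 TREx D1, plated overnight at 30 C and loaded with no-wash calcium dye.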
TRHR ag: qHTS for Small Molecule Agonists and Allosteric Enhancers of Human TRH Receptor: Primary Screen for Agonists; Thyrotropin-releasing hormone receptor (Homo sapiens), P34981; TRHR cells, calcium flux fluo-8, FDSS agonist mode; activation, % at 2 µM; hit rate 0.18% among 360,000
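Agonist-mode FDSS calcium read (Ex 480/Em 530, 1 s cycles) in 1536-well TRHR cells with fluo-8 dye, after 10-cycle baseline and 23 nL compound addition; TRH at EC20 (10 nM final) added afterwards for the enhancer phase.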
USP1 inh: Inhibitors of USP1/UAF1: Primary Screen; Potency, µM (highest dose often 57.1 µM), actives largely listed as inhibitors; Ubiquitin carboxyl-terminal hydrolase 1 (Homo sapiens), O94782; recombinant USP1/UAF1, Ub-Rhodamine cleavage fluorescence; hit rate 0.23% among 390,000; active = well fitted inhibition curve with a large enough effect; inconclusive = small, poorly fitted or top-dose-only effect; inactive = no such curve, though single readings can be large or run the other way; also: nearly all actives have a fitted effect of over 60% in size
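USP1/UAF1 complex (1 nM) preincubated 15 min at room temperature with compound, then Ub-Rho substrate (150 nM final) added. Kinetic fluorescence at 480/540 nm over 6 reads at 60 s intervals; 50 mM HEPES pH 7.8, 0.5 mM EDTA, 0.1 mg/ml BSA, 1 mM TCEP, 0.01% Tween-20.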
D1 antagonist: Antagonist of Human D 1 Dopamine Receptor: qHTS; D(1A) dopamine receptor (Homo sapiens), P21728; HEK293 TREx D1 cells, calcium flux, dopamine EC80; active compounds read low; activity change, negative = inhibition, % at 10 µM; hit rate 3.2% among 360,000; in the data active = activity change below about -30%
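Compound effects on dopamine-evoked calcium signalling were measured in tetracycline-induced HEK293 Trex D1 cells. Dopamine at EC80 followed a 180 s compound pre-read, and fluorescence was tracked kinetically for 180 s more.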
D1 potentiator: Potentiators of Human D1 Dopamine Receptor: qHTS; potentiation, % at 10 µM; HEK293 TREx D1 cells, calcium flux, dopamine EC20 potentiation; hit rate 0.036% among 360,000; D(1A) dopamine receptor (Homo sapiens), P21728; in the data active = potentiation above about 30%
TRHR PAM: qHTS for Small Molecule Agonists and Allosteric Enhancers of Human TRH Receptor: Primary Screen for Enhancers; Thyrotropin-releasing hormone receptor (Homo sapiens), P34981; TRHR cells, fluo-8 calcium fluorescence, EC20 TRH enhancement; enhancement, % at 2 µM; hit rate 0.66% among 360,000; AID 493056, 2011; in the data active = enhancement above about 30%
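Enhancer read-out: after compound pinning and an initial kinetic agonist-mode read, an EC20 of TRH (10 nM final) was injected and fluo-8 calcium signal (Ex 480/Em 530) followed at 1 s/cycle for 100 cycles in TRHR-expressing cells.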
Each line names hits and unclear results; the compound was inactive in the other large screens; ! = not active in a repeat. Rule as the data show it, unless noted: active = activation above about 30%; inactive = the rest.

COc1ccc(NC(=O)c2ccc(COc3ccccc3)o2)c(OC)c1	D1 antagonist -30.9
COc1ccc([N+](=O)[O-])cc1C(=O)C(=O)c1ccccc1	TRHR PAM 33
CS(=O)(=O)N1Cc2ccccc2CC1C(=O)O (configuration not stated)	D1 antagonist -43.3
COc1ccc(NC(=O)c2ccc3c(c2)N(Cc2cccc(Cl)c2)C(=O)c2ccccc2S3(=O)=O)cc1Cl	none
CC(C)/C=C/CN1CCN(CCCc2ccccc2)C(CCO)C1 (configuration not stated)	TRHR PAM 33.9
CN(C)c1ccc(C=C2SC(=S)N(Cc3ccco3)C2=O)cc1	none (no result: D1 ag, TRHR ag, D1 antagonist, D1 potentiator, TRHR PAM)
CCNC(=O)c1cnc2sc(N3CCC(C)CC3)nn2c1=O	none
COc1ccccc1CCN1CCCC(CN(C)C(=O)c2ccco2)C1 (configuration not stated)	D1 antagonist -49.7
CCOC(=O)C1=C(O)C(=O)N(c2ccc(S(N)(=O)=O)cc2)C1c1ccc(Br)cc1 (configuration not stated)	none
CC(C)C(=O)Nc1c(C(=O)N2CCN(c3ncccn3)CC2)oc2ccccc12	USP1 inh inconclusive, D1 antagonist -33.6
Cc1ccc2onc(CC(=O)N3CCN(c4ccc(F)cc4)CC3)c2c1	none
COc1cccc2sc(Nc3nnc(-c4cccs4)o3)nc12	D1 antagonist -46
COc1ccc(OC)c(CNC(=O)Cc2ccc(NC(=O)N3CCSc4ncccc43)cc2)c1	USP1 inh inconclusive
CCN(CC)CCN(C(=O)c1ccc2ncsc2c1)c1nc2cc3c(cc2s1)OCO3	D1 antagonist -46
CC(=O)c1cn(CCOc2ccccc2C)c2ccccc12	D1 antagonist -38
COc1ccc(CNC(=O)c2cccn2-c2nnc(N3CCCCC3)s2)c(OC)c1	none
Cc1cc2c(s1)c1cnn(Cc3cc(F)cc(F)c3F)c(=O)c1n2C	none (no result: USP1 inh)
O=C(NCCc1ccccc1)C(=O)NCC(c1ccc2c(c1)OCO2)N1CCOCC1 (configuration not stated)	none
CCCCNC(=O)CN1C(=O)COc2ccc(S(=O)(=O)N3CCCC3)cc21	none
Cc1ccc(-n2cc(C(C)(C)C)[nH]c2=S)cc1	D1 antagonist -46
COc1ccc2cc3cc(C(=O)NCCc4ccccc4)sc3nc2c1Cl	none
CCOc1ccccc1CNC(=O)Cn1cc2c(n1)-c1c(oc(C(=O)N3CCCC3)c1C)CC2	USP1 inh inconclusive
Cc1ccc(NC(=O)CSCC(=O)Nc2cc(C(F)(F)F)ccc2N2CCOCC2)cc1	D1 antagonist -34
COc1ccc(C)cc1NC(=O)Cn1cc(S(=O)(=O)Cc2ccccc2Cl)c2ccccc21	none
CCN(Cc1ccccc1)S(=O)(=O)c1cc(C(=O)Nc2cc(Cl)cc(Cl)c2)ccc1F	none
COc1ccccc1CNC(=O)CCS(=O)(=O)Cc1ccc(C)cc1	none
COc1cc(CNC(C)C)c(Br)cc1OC1CCCC1	D1 antagonist -48.5
COc1ccc(CNc2ncc(-c3ccc(F)cc3)n2C)c2ccccc12	D1 antagonist -36
CCn1c(/C=C/c2ccccc2[N+](=O)[O-])nc2ccccc2c1=O	TRHR PAM 40.1
CCOc1c(OC(C)=O)ccc(/C=C/c2ccc3cccc(OC(C)=O)c3n2)c1[N+](=O)[O-]	none
CC(C)Cn1c(-c2ccc(Br)cc2)c[nH]c1=S	D1 ag 42.8
COc1cccc2c1Oc1ncccc1N(C(=O)Nc1ccc(F)c(Cl)c1)C2	none
CC(C)(C)NCC(O)COc1ccccc1C1CCCC1 (configuration not stated)	D1 ag 31.1
CC(C)(C)NS(=O)(=O)c1cccc(S(=O)(=O)c2cccc(S(=O)(=O)NC(C)(C)C)c2)c1	D1 antagonist -39
CCOC(=O)c1ccc2c(c1)nc(SCC(=O)c1ccco1)n2CC	D1 antagonist -34
CC1(C)NC(=O)N(CC(O)COc2ccccc2C(=O)N2CCCCC2)C1=O (configuration not stated)	D1 antagonist -30
CCC(CC)NC(=O)COC(=O)c1cc(Br)ccc1Cl	D1 antagonist -36
Cc1cc(C)c(-n2nnnc2SCC(=O)c2cc3ccccc3o2)c(C)c1	none
COc1cc(OC)c(OC)cc1CN1CCN(Cc2cccc(F)c2)CC1	none
CCc1ccccc1-n1c(SCC(=O)NC)nnc1-c1ccco1	D1 antagonist -37
Cc1ccc(NC(=O)C[n+]2ccn(C3=C([O-])c4ccccc4C3=O)c2)cc1	D1 antagonist -41
CCCCOC(=O)Nc1ccc2c(C)cc(=O)oc2c1	TRHR PAM 40
C/C(=N\Nc1ccc(Cl)c(C(=O)O)c1)c1ccccn1	none
CCOC(=O)CSc1nc2c(sc(=S)n2-c2ccccc2)c(=O)[nH]1	none
Cc1c(NC(=S)NC(=O)c2sc3ccccc3c2Cl)cccc1C(=O)O	none
Cc1ccc2c(CC(=O)Nc3c(C)n(C)n(-c4ccccc4)c3=O)coc2c1	D1 antagonist -80
Fc1ccc2[nH]c3c(N4CCc5ccccc5C4)ncnc3c2c1	D1 antagonist -35.3
CC(=O)Nc1ccc(NC(=O)c2ccc(C3SCC(=O)N3CCc3ccccc3)cc2)cc1 (configuration not stated)	D1 antagonist -52
CC(C)(C)OC(=O)NCc1nnc(-c2cc3ccccc3[nH]2)o1	none (no result: USP1 inh)
Cn1c(SCC(=O)NC2CCS(=O)(=O)C2)nnc1-c1ccco1 (configuration not stated)	none (no result: D1 potentiator)
COc1ccc(CCN2C(=O)N(c3cccc(C)c3)C(=O)C2CC(=O)Nc2ccccc2)cc1OC (configuration not stated)	none
CC(C)C(=O)N1CCN(c2ccc(NC(=O)c3ccco3)cc2Cl)CC1	none (no result: D1 potentiator)
Cc1ccc(NC(=O)c2c(C)nn(-c3ccccc3)c2-n2cccc2)c(Cl)c1	D1 antagonist -32.9
